Assay outcomes deposited in PubChem by National Center for Advancing Translational Sciences (NCATS).
Rows were chosen to be rich in hits. Some 7.9% of all compounds tested hit in one or more screens of this group.
HCV inhibitor = HCV inhibition; Huh7.5.1 HCVcc-Cre infection, luciferase reporter, 44 h; Potency, µM (top dose mostly 41.8 µM), inactives show at the highest dose activity change, negative = inhibition, usual class: inhibitors; 340,000 tested, 3.4% active; AID 651820; active = well fitted inhibition curve with a large enough effect; inconclusive = small, poorly fitted or top-dose-only effect, or another doubt; inactive = no such curve, though single readings can be large or run the other way; note: potency is the fitted concentration of half-maximal effect
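Seed cells (1,000/well) for 4 h; treat with compound and infect with HCVcc-Cre, moi about 0.5. Incubate 44 h, then detect luciferase activity.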
LASV entry inh = inhibitors of Lassa virus binding or cell entry; Potency, µM (top dose mostly 37.9 µM), without a hit: at the top dose activity change, negative = inhibition, hits mostly inhibitors; 300,000 tested, 1.2% active; AID 540256; Lassa virus pseudotype entry inhibition, cell reporter; calls by dose curve; tested in HEK293 cells; note: potency is the fitted concentration of half-maximal effect; nearly all actives have a fitted effect of over 50% in size
HCMV inh = inhibitors of human cytomegalovirus | HFF cells, HCMV-luciferase reporter, 72 h; stronger effect = lower value | activity change, negative = inhibition, % at 57.5 µM | 410,000 tested, 4.5% active | AID 1259415; in the data active = activity change below about -60%; inconclusive = no clear call, values can overlap the other calls; inactive = above about -39%
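Cell-based, HFFs, 1000 cells/well, 16 h 37C; cpds in DMSO + HCMV-luc, MOI 1 PFU/cell; 72 h 37C; OneGlo luminescence after 5 min RT; norm. to buffer vs Salinomycin 10uM.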
Marburg entry inh = Marburg virus entry inhibition. Marburg virus pseudotyped entry inhibition, cell reporter. Potency, µM (titrated, usually from 37.8 µM), inactives show at the top dose activity change, negative = inhibition, usual class: inhibitors. 300,000 tested, 1.8% active. AID 540276; calls by dose curve; tested in HEK293 cells; note: potency is the fitted concentration of half-maximal effect
FMDV inh = blocks foot and mouth disease virus. AID 1159524. Potency, µM (series often up to 57.9 µM), for inactives: top-dose activity change, negative = inhibition, hits mostly inhibitors. FMDV antiviral cell-based qHTS. 410,000 tested, 1.2% active; calls by dose curve; tested in HEK293T cells; note: read-out not given here; potency is the fitted concentration of half-maximal effect; nearly all actives have a fitted effect of over 45% in size
Active calls of the source: *; ? = inconclusive; . = not tested or not shown; [ ] = dose if it differs, or a comment. % is set by controls: 0 for no effect and ±100 for the full control effect.

SMILES | HCV inhibitor | LASV entry inh | HCMV inh | Marburg entry inh | FMDV inh
Cc1nn(C(C)C)c(C)c1CN1CCC(C(=O)Nc2cccc(-c3cccc(F)c3)c2)CC1 | 10µM* | . | 30.5 | . | -17.1%
Cc1cccc(C)c1OCc1cc(C(=O)N(Cc2c(C)nn(C)c2C)C2CC2)no1 | 10µM* | . | 0.0 | . | 20µM*
COc1ccccc1NC(=O)N1CCN(c2ccnc3cc(Cl)ccc23)CC1 | ? | -22.5% | -67.0* | ? | ?
O=S(=O)(c1ccccc1)c1nc(-c2cccs2)oc1N1CCCCC1 | . | 24.9%[46.1 µM] | 25.7 | -19.7%[46.1 µM] | 21.5%
Cc1cc(C(=O)CSc2nnc(-c3ccc(Cl)cc3)n2C)c(C)n1CC1CCCO1 (stereo not given) | -19.9% | -16.2% | 27.1 | -5.2% | -27.7%
CC(C)(C)c1nnc(N/N=C/c2cc(Br)ccc2O)n(N)c1=O | ? | ? | -101.2* | ? | 22.4µM*
Cc1cc(C)c(NC(=O)c2sc3nc(C)[nH]c(=O)c3c2C)c(C)c1 | . | . | 96.2 | . | .
Clc1ccc(OCCN2CCCCC2)cc1Cl | -7.8% | 5.1% | -27.4 | ? | -10.6%
CCc1nn(CC(=O)NCCCc2ccccc2)c(=O)c2cc3ccccc3n12 | . | . | 2.0 | ? | -6.1%
CCc1ccc2nc(N(CCCN(C)C)C(=O)c3ccc(C(=O)c4ccccc4)cc3)sc2c1 | -23.2% | ? | -98.4* | ? | -22.4%
C[C@H](NC(=O)c1nc[nH]c1C(=O)N1CCNCC1)C(=O)OC(C)(C)C | 23.6% | . | -65.4* | . | -8.6%
Cc1ccsc1/C=N/N1CCN(c2ccccn2)CC1 | -27.1% | 14.7%[46.1 µM] | -71.3* | ? | 8.1%
S=C1NC[C@H](Cc2cccc3ccccc23)N1CC1CCCCC1 | 2.82µM* | . | -23.8 | . | 0.0%
Cc1ccc(CCNC(=O)c2ccc(CSc3nc4ccncc4n3Cc3ccc(F)cc3)cc2)cc1 | . | . | -69.6* | ? | ?
COc1ccc(-c2nc3cc(F)ccc3cc2CN(C(=O)c2ccc3c(c2)OCO3)C2CC2)cc1 | . | . | . | . | -9.4%
COc1ccc([C@@H]2[C@@H]3C(=O)N(C(C)(C)C)C(=O)[C@@H]3[C@]3(C)C(=O)N(c4ccccc4)C(=O)N23)cc1 | 21.1% | . | 22.3 | . | 0.0%
CC1(C(=O)NCC2CC2)Cc2c(-c3cccc(C(F)(F)F)c3)ccnc2O1 (stereo not given) | . | . | -29.6 | . | -23.3%
CCOc1ccc(NC(=O)c2ccccn2)cc1 | 1.9% | 0.282µM* | ? | 0.316µM* | 3.16µM*
Cc1ccc(NC(=O)c2cc3ccccc3o2)cc1S(=O)(=O)N(C)C | 11.2µM* | ? | 11.9 | 15.7% | -36.1%
Cc1ccc(C)c(C(O)c2ncc(-c3ccccc3)[nH]2)c1 (stereo not given) | . | . | -14.1 | . | 38.9%
COc1cc(OC)c(NC2=CC(=O)C(=O)c3ccccc32)cc1Cl | 5.01µM* | . | -81.9* | . | ?
N#Cc1c[nH]n2c(NC3CCCCC3)c(-c3cccc(Cl)c3)nc12 | . | -0.4%[46.1 µM] | -4.3 | -20.5%[46.1 µM] | 32.6%
CCc1noc(C)c1C(=O)Nc1nc2c(C)cc(C)cc2s1 | 11.2µM* | 8.6% | -4.4 | ? | -2.2%
O=c1[nH]c(=O)n(Cc2ccccc2Cl)c(O)c1/C=C1/C=CC=N1 | -5.9% | ? | -88.8* | ? | -29.0%
O=C1C(=O)c2ccccc2C(O)=C1c1ccccc1F | 11.6% | 3.9% | -17.6 | -14.3% | ?
SMILES | HCV inhibitor | LASV entry inh | HCMV inh | Marburg entry inh | FMDV inh
COc1ccccc1Nc1cc(C)nc2c(C)ccc([N+](=O)[O-])c12 | ? | -5.0% | -67.3* | ? | ?
O=C(Nc1ccc(C(F)(F)F)cc1)c1cc(S(=O)(=O)NC2CCCCCC2)ccc1F | . | -4.2%[46.1 µM] | -77.6* | . | -1.8%
Cc1ccc(S(=O)(=O)C2(C(=O)Nc3nccs3)CC2)cc1 | -4.5% | . | -78.9* | . | -22.2%
O=c1ccnc2n1COCS2 | 21.7% | . | -99.9* | . | -3.7%
O=C(COc1ccc(Br)cc1)Nc1ccc(S(=O)(=O)Nc2ccccn2)cc1 | -9.5% | 2.5%[46.1 µM] | -70.2* | 3.9%[46.1 µM] | 42.4%
CCN(CC)C(=O)Cn1cc(C(=O)C(=O)NCCCn2ccnc2)c2ccccc21 | 17.5% | 10.8% | 39.2 | 20.7%[46.1 µM] | -21.7%
CNC(=O)Nc1ccccc1F | 21.2% | 1.4% | 9.6 | -2.2% | -17.9%
O=C(c1ccc(Cl)cc1)N1CCN(CCc2ccccn2)CC1 | 21.2% | 5.3% | 75.8 | ? | 6.8%
O=C(O)c1cc(-c2c[nH]c3ccccc23)nc2ccc3ccccc3c12 | 10.2% | -17.6% | 139.8 | -4.9%[46.1 µM] | 17.3%
Cc1cc(C)c2nc(/N=C(\N)NC(=O)Nc3ccccc3)nc(C)c2c1 | 11.2µM* | ? | ? | ? | ?
Cc1ccc(NC(=O)c2cc(=O)c3ccccc3o2)cc1S(=O)(=O)N1CCCCC1 | ? | -23.2% | -68.8* | -21.3%[46.1 µM] | 25.1µM*
CCCN(Cc1cccs1)C(=O)Nc1cc(C)ccc1OC | . | 16.7%[46.1 µM] | -17.5 | 4.7%[46.1 µM] | -4.9%
O=C1C2C3C=CC(CC3)C2C(=O)N1c1ccc(Cl)cc1Cl (stereo not given) | 13.1% | . | 38.3 | . | -6.8%
COc1cc(C(=O)NC(C)C2CC3CCC2C3)cc(OC)c1OC (stereo not given) | -11.6% | ? | 108.6 | -0.1% | -12.4%
O=C(O)c1ccc2c(=O)n3c(nc2c1)/C(=C/c1ccc(Cl)cc1Cl)CC3 | 8.3% | . | -20.6 | . | ?
O=C(Nc1ccc(N2CCC(c3ccccc3)C2)c(C(=O)O)c1)c1ccc(Cl)cc1 (stereo not given) | . | -22.7%[46.1 µM] | -2.9 | . | -5.7%
CCC(C)S(=O)(=O)c1oc(-c2cccs2)nc1S(=O)(=O)c1ccccc1 (stereo not given) | . | ? | -102.1* | ? | 28.2µM*
N#C/C(=C/c1ccc(O)c([N+](=O)[O-])c1)C(=O)Nc1ccccc1 | 11.2% | -6.8%[46.1 µM] | ? | 2.51µM* | ?
Cc1c(Cl)cccc1N1CCn2c1nc1c2c(=O)n(CC(=O)O)c(=O)n1C | . | ? | -15.5 | -4.1%[46.1 µM] | -26.7%
Cc1ccc(Cl)cc1NC(=O)Nc1cccc(OCc2cc(=O)n3ccccc3n2)c1 | . | ? | -64.6* | . | 5.5%
COc1ccc(CNCCC(c2ccccc2)c2ccc(OC(C)C)cc2)cc1OC (stereo not given) | 11.2µM* | 6.31µM* | -36.8 | ? | -25.1%
CCOC(=O)C(c1nc2ccccc2[nH]1)n1c(-c2ccccn2)nc2ccccc21 (stereo not given) | . | . | 76.7 | . | 0.0%
Cc1ccc(Cl)cc1N1CCN(C(=O)c2ccc(CN3CCOCC3)cc2)CC1 | 25.1µM* | -29.8% | 5.7 | ? | .
